Reference: PubChem BioAssay AID651820 (National Center for Advancing Translational Sciences (NCATS), 2012)
Screen size: about 340,000 compounds; about 12,000 (3.5%) were called active. Not shown: some 18% with an inconclusive outcome. Only a selection was taken, and actives are over-represented in it overall. A number with no mark means an inactive call. Calls follow the shape of the dose curve; as a rule, active = well fitted inhibition curve with a large enough effect; inconclusive = small, poorly fitted or top-dose-only effect, or another doubt; inactive = no such curve, though single readings can be large or run the other way.

Assay: qHTS Assay for Inhibitors of Hepatitis C Virus (HCV)
Settings: Huh7.5.1 HCVcc-Cre infection, luciferase reporter, 44 h; series mostly up to 41.8 µM; activity change, negative = inhibition: at the top concentration
Text: Hepatitis C virus (HCV) infects about 200 million people in the world. Many infected people progress to chronic liver disease including cirrhosis with a risk of developing liver cancer. To date, there is no effective vaccine for hepatitis C. Current therapy based on interferon is only effective in about half of the patients and is associated with significant adverse effects. The fraction of people with HCV who can complete a successful treatment is estimated to be no more than 10 percent. Recent development of direct-acting antivirals against HCV, such as protease and polymerase inhibitors, is promising but still requires combination with peginterferon and ribavirin for maximal efficacy. In addition, these agents are associated with high rate of resistance and many have significant side effects. Due to the lack of a culture system for infectious HCV, the search for new HCV drugs has been greatly hampered. […] High-throughput screening (HTS) with an infectious HCV system would cover the complete spectrum of potentially druggable targets in all stages of HCV lifecycle, and would have more biological relevance than other cell-based assays. Moreover, targeting several key processes in the viral life cycle may not only increase antiviral efficacy; more importantly, it may also reduce the capacity of the virus to develop resistance to the compound. The goal of this project is to identify novel HCV inhibitors as new therapies for hepatitis C, using a highly sensitive and specific assay platform which is based on a HCV infectious cell culture system established in the laboratory and adapted for high-throughput HCV drug screen. NIH Chemical Genomics Center [NCGC] NIH Molecular Libraries Probe Centers Network [MLPCN] MLPCN Grant: MH095511 Assay Submitter (PI): Jake Liang, NIDDK
The assay will start with plating 1,000 cells/well in 3 µL volume and culture for 4 h. Then 23 nL of compounds from the library collection will be added to each well, followed by adding 2.5 µL of HCVcc-Cre virus (~ 0.5 moi) and further cultured for 44 h before the luciferase assay. A volume of 4.5 µL luciferase substrates will be added to each well and the plates will be incubated at room temperature for 15 min. and then read for 15 sec. for the luciferase activity
% is scaled to controls: 0 for no effect and ±100 for the full control effect.

With `CC(C)[C@@H](C(=O)OCC(=O)c1ccc2c(c1)NC(=O)CO2)N1C(=O)c2ccccc2C1=O` as the compound, how does the “activity change, negative = inhibition” value read?
Its value is -2.05%.

With `O=C(CN1C(=O)c2ccc([N+](=O)[O-])cc2C1=O)Nc1nnc(C2CC2)s1` as the compound, how does the “activity change, negative = inhibition” value read?
Its value is 33.3%.

For `COc1ccc(-c2nn(C)c(=O)c3ccccc23)cc1NC(=O)COc1ccccc1`, which Potency is on record?
Its Potency is 10 µM (active).

For `COc1ccc(CC(=O)Nc2ccc3c(c2)CCC3)cc1S(=O)(=O)N1CCOCC1`, which “activity change, negative = inhibition” value is on record?
Its value is -3.24%.

Which “activity change, negative = inhibition” value does the source give for `CCN(C(=O)CN1C(=O)/C(=C/c2ccc(F)cc2)SC1=S)C1CCS(=O)(=O)C1` (stereo not given) here?
Its value is 3.32%.

For `O=C(NCCc1ccc(F)cc1)c1ccc(S(=O)(=O)N2CCCCC2)cc1`, which “activity change, negative = inhibition” value is on record?
Its value is -27.2%.

Which Potency does the source give for `COC(=O)c1sc(NC(=O)c2csc3c2CCCC3)nc1C` here?
The Potency was 11.2 µM (active).

Which “activity change, negative = inhibition” value does the source give for `CCN(CC(=O)NCc1ccc(F)cc1)S(=O)(=O)c1ccc(Cl)s1` here?
The value was -12.5%.

With `Cc1ccc(NC(=O)CN(C)CC(=O)Nc2cccc(F)c2)cc1[N+](=O)[O-]` as the compound, how does the Potency read?
Its Potency is 5.62 µM (active).

With `COc1ccccc1/C=C/C1=NC(=C\N(C)C)/C(=O)O1` as the compound, how does the Potency read?
The Potency was 11.2 µM (active).

With `O=C(C1CCCO1)N1CCN(C(=S)Nc2cccc(Cl)c2)CC1` (stereo not given) as the compound, how does the “activity change, negative = inhibition” value read?
Its value is 14.7%.

Which “activity change, negative = inhibition” value does the source give for `CN(C)C(=O)c1coc2nc3ccccc3nc12` here?
The value was -10.9%.

With `Oc1c(CN2CCN(c3ccc(F)cc3)CC2)cc(Cl)c2cccnc12` as the compound, how does the Potency read?
Its Potency is 3.55 µM (active).

Which “activity change, negative = inhibition” value does the source give for `COc1ccccc1NS(=O)(=O)c1ccc(C)c(C(=O)NNC(=O)c2csc(N3CCOCC3)n2)c1` here?
The value was -6.37%.

Which “activity change, negative = inhibition” value does the source give for `COc1ccccc1CNC(=O)COC(=O)c1sc(C)nc1C` here?
Its value is 8.83%.

Which “activity change, negative = inhibition” value does the source give for `CC(=O)Nc1ccc(S(=O)(=O)N2CCN(c3ccc([N+](=O)[O-])c(NCCN4CCOCC4)c3)CC2)cc1` here?
The value was -11.2%.

With `C=CC[C@@H](CC(=O)N[C@@H](CO)Cc1ccccc1)C(=O)NCCOC(=O)[C@@H](CC=C)CC(=O)OC(C)(C)C` as the compound, how does the “activity change, negative = inhibition” value read?
Its value is 21.7%.

For `S=c1[nH]nc(NCCc2ccccc2)s1`, which “activity change, negative = inhibition” value is on record?
Its value is 2.55%.

For `COCCN(CCOC)C(=S)Nc1ccccc1Cl`, which “activity change, negative = inhibition” value is on record?
Its value is -9.93%.

For `CCNC(=O)N1c2ccccc2Sc2ccccc21`, which “activity change, negative = inhibition” value is on record?
Its value is -20.7%.

Which “activity change, negative = inhibition” value does the source give for `CCOc1cc(-c2cc(-c3ccc(OC)cc3)nc(N)c2C#N)ccc1O` here?
The value was -24.5%.

With `COc1ccccc1CNC(=O)c1ccc(CS(=O)(=O)c2ccccc2)o1` as the compound, how does the “activity change, negative = inhibition” value read?
The value was 5.83%.

For `Cc1cccc(NC(=O)c2ccccc2NC(=O)C(C)(C)C)n1`, which “activity change, negative = inhibition” value is on record?
Its value is 14.2%.

Which “activity change, negative = inhibition” value does the source give for `O=C(NCCN1CCOCC1)c1ccc2c(c1)N(Cc1ccc(Cl)cc1)CCS2` here?
The value was 8.59%.

With `CCN(C(=O)CSc1ncnc2sccc12)c1c(N)n(Cc2ccccc2)c(=O)[nH]c1=O` as the compound, how does the “activity change, negative = inhibition” value read?
The value was 5.2%.

With `c1ccc2c(CNn3cnnc3)cccc2c1` as the compound, how does the “activity change, negative = inhibition” value read?
The value was 0.47%.

For `CN(C)C(CNC(=O)Cc1ccc([N+](=O)[O-])cc1)c1ccccc1` (stereo not given), which “activity change, negative = inhibition” value is on record?
Its value is -24.7%.

Which “activity change, negative = inhibition” value does the source give for `CC(=O)Nc1cccc(C(=O)Nc2nc(C)cs2)c1` here?
The value was -2.74%.

Which “activity change, negative = inhibition” value does the source give for `CCOC(=O)C1(Cc2cccc(OC)c2)CCN(C(C)CC(C)(C)O)CC1` (stereo not given) here?
Its value is -11%.

With `COc1ccc(-c2cnc(SCCNC(=O)c3ccc4c(c3)OCO4)[nH]2)cc1` as the compound, how does the activity change, negative = inhibition read?
The activity change, negative = inhibition was 14.4% [at 8.37 µM].

For `CCOC(=O)C1=C(c2ccccc2)NC(=S)NC1c1ccc(Cl)cc1` (stereo not given), which Potency is on record?
Its Potency is 11.2 µM (active).

With `O=Cc1cn(Cc2ccccc2)nc1-c1cccnc1` as the compound, how does the “activity change, negative = inhibition” value read?
The value was 5.66%.

For `COc1ccc(CNC(=O)CN2C(=O)c3ccccc3S2(=O)=O)cc1`, which “activity change, negative = inhibition” value is on record?
The value was -10.1%.

For `CC1=CC(=Cc2sc3ccccc3[n+]2C)C=C(C)O1`, which Potency is on record?
The Potency was 5.01 µM (active).

Which “activity change, negative = inhibition” value does the source give for `Cc1ccc2nc(-c3ccncc3)cc(C(=O)Nc3ccncc3)c2c1` here?
The value was 5.09%.

Which “activity change, negative = inhibition” value does the source give for `O=C1N[C@@H](Cc2ccccc2)C(=O)N2[C@@H]3N(S(=O)(=O)c4ccc(F)cc4)c4ccccc4[C@]3(Br)C[C@@H]12` here?
The value was 2.9%.

For `CCCCN1C(=O)C(=O)N(CC(=O)Nc2cccc(C(C)=O)c2)C1=O`, which “activity change, negative = inhibition” value is on record?
Its value is 11.1%.

With `O=C(CSc1nnnn1-c1ccccc1)NCc1ccco1` as the compound, how does the “activity change, negative = inhibition” value read?
The value was -12.8%.

For `NC(=O)c1ccc(NC(=O)COC(=O)c2ccc([N+](=O)[O-])cc2)cc1`, which “activity change, negative = inhibition” value is on record?
Its value is 11.3%.

For `CCOC(=O)CSc1nnc(CNc2ccc(F)cc2)o1`, which “activity change, negative = inhibition” value is on record?
The value was 2.35%.

With `Cc1nccn1CC(=O)N/N=C/c1ccc(O)c(O)c1` as the compound, how does the “activity change, negative = inhibition” value read?
The value was 11.8%.

With `O=C1c2ccccc2S(=O)(=O)c2cc(N3CCN(c4ccccn4)CC3)ccc21` as the compound, how does the “activity change, negative = inhibition” value read?
The value was 10.4%.

With `O=C(CSc1n[nH]c(-c2cccs2)n1)N1CCCCC1` as the compound, how does the “activity change, negative = inhibition” value read?
Its value is -15%.

Which Potency does the source give for `Fc1ccc2[nH]c3c(N4CCSCC4)ncnc3c2c1` here?
Its Potency is 6.31 µM (active).

Which “activity change, negative = inhibition” value does the source give for `COc1ccc(-n2nc(C(=O)NCC(=O)N3CCC(C(N)=O)CC3)c3ccccc3c2=O)cc1OC` here?
The value was 12.3%.

With `Clc1ccc(CN2CCN(/N=C/c3cccnc3)CC2)cc1` as the compound, how does the “activity change, negative = inhibition” value read?
The value was -3.56%.

Which “activity change, negative = inhibition” value does the source give for `CC1CCCCN1CCCNC(=O)Cn1ncc2c([nH]c3ccccc32)c1=O` (stereo not given) here?
The value was 12.5%.

Which “activity change, negative = inhibition” value does the source give for `CCOC(=O)C1CCN(C(=O)c2cccc(S(=O)(=O)N(CC)c3ccccc3)c2)CC1` here?
The value was -1.31%.

With `OCC1(CCc2ccccc2)CCN(Cc2ccc3nsnc3c2)CC1` as the compound, how does the “activity change, negative = inhibition” value read?
Its value is 6.6%.

For `Cn1c2c(c(=O)n(C)c1=O)CN(Cc1ccco1)CN2`, which “activity change, negative = inhibition” value is on record?
Its value is 29.8%.

Which Potency does the source give for `CCC1(C)Cc2c(sc3nnn(CC(=O)Nc4ccc(Cl)cc4)c(=O)c23)CO1` (stereo not given) here?
Its Potency is 11.2 µM (active).

Which Potency does the source give for `Cn1c(=O)n(Cc2ccco2)c(=N)c2c3c(sc21)CCCC3` here?
Its Potency is 10 µM (active).

With `COc1ccccc1OCc1nnc(SCC(N)=O)n1-c1ccccc1` as the compound, how does the “activity change, negative = inhibition” value read?
Its value is 7.37%.

For `Cc1ccc(C2(C)NC(=O)N(CC(=O)N3CC(=O)Nc4ccccc43)C2=O)cc1` (stereo not given), which “activity change, negative = inhibition” value is on record?
The value was 13.9%.

With `COc1cc(/C=C2\CCCc3c2nc2ccccc2c3C(=O)O)cc(Cl)c1O` as the compound, how does the “activity change, negative = inhibition” value read?
Its value is 8.48%.

With `O=c1ccc2c(-c3ccccc3S(=O)(=O)O)c3ccc(O)c(O)c3oc-2c1O` as the compound, how does the “activity change, negative = inhibition” value read?
The value was -10.9%.

Which “activity change, negative = inhibition” value does the source give for `Cc1cc(C)c(S(=O)(=O)n2cc(C(C)C(N)C(=O)O)c3ccccc32)c(C)c1` (stereo not given) here?
Its value is 20.4%.

Which “activity change, negative = inhibition” value does the source give for `O=C(CN1CCN(C2CCS(=O)(=O)C2)CC1)N1N=C(c2ccc(Cl)cc2)CC1c1ccco1` (stereo not given) here?
Its value is -27.2%.

Which Potency does the source give for `CCN(CC)S(=O)(=O)c1ccc(N(C)Cc2cccc(OC)c2OC)nc1` here?
Its Potency is 3.98 µM (active).

Which “activity change, negative = inhibition” value does the source give for `COc1cc(OC)c(C(=O)NCc2ccc3c(c2)OCO3)cc1OC` here?
Its value is -27.1%.

Which “activity change, negative = inhibition” value does the source give for `O=C(NCC1CCCO1)c1ccc(S(=O)(=O)Nc2ccc(F)cc2)cc1` (stereo not given) here?
Its value is 9.57%.

For `Cc1cc(C(=O)N/N=C\C(Br)=C\c2ccccc2)c(C)o1`, which “activity change, negative = inhibition” value is on record?
The value was -28.1%.

With `CCOc1ccc(S(=O)(=O)Nc2ccc(C(=O)NCCCN3CCCC3=O)cc2)cc1` as the compound, how does the “activity change, negative = inhibition” value read?
Its value is -0.358%.

With `Oc1ccc(Br)cc1/C=N/Nc1ccccn1` as the compound, how does the Potency read?
The Potency was 3.55 µM (active).

For `Cc1ccc(OCC(=O)Nc2ccccc2C(=O)NC2CC2)cc1`, which “activity change, negative = inhibition” value is on record?
The value was -22%.
